High-throughput results as filed in PubChem.
DT40 TDP1 CPT: DT40-hTDP1 cell growth loss with CPT; hit rate 12% among 420,000; Potency, µM (highest dose often 46.2 µM), usual class: inhibitors; chicken DT40 Tdp1-/-;hTDP1 cells + 20 nM CPT, ATP luminescence, 48 h; also: nearly all actives have a fitted effect of over 55% in size
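Chicken DT40 Tdp1-/- cells complemented with human TDP1, 400 cells/well, exposed to compounds plus 20 nM camptothecin for at least 48 h at 37 C; viability read as ATP content by CellTiter-Glo luminescence.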
MCF10A rerep: induces DNA re-replication in MCF 10a normal breast cells; MCF 10A DNA re-replication, Hoechst nuclear intensity, 48 h; Potency, µM (titrated, usually from 46.1 µM), hits mostly activators; hit rate 2.9% among 350,000; AID 624296; also: nearly all actives have a fitted effect of over 50% in size
DT40 TDP1 no CPT: qHTS for Inhibitors of human tyrosyl-DNA phosphodiesterase 1 (TDP1): qHTS in cells in absence of CPT; Potency, µM (series often up to 46.2 µM), usual class: inhibitors; hit rate 15% among 420,000; DT40 Tdp1-/- hTDP1 cells, no CPT, ATP luminescence, 48 h; AID 686978, 2013; also: nearly all actives have a fitted effect of over 55% in size
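Cells were dispensed at 400 per well, compounds added by pin tool, plates incubated ≥48 hr at 37 °C, then CellTiter-Glo added for 30 min at room temperature before luminescence reading. Line: DT40 Tdp1-/- complemented with hTDP1; camptothecin omitted.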
IL-1B inflam inh: blocks inflammasome-driven IL-1 beta release. activity change, % at 57.5 µM. hit rate 4.7% among 360,000. THP-1 LPS/ATP IL-1B secretion, AlphaLISA, 16 h; active compounds read low; in the data active = activity change below about -50%; inconclusive = mostly about -30% to -49%
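THP-1 cells pretreated 1 hr with compounds (up to 57.5 uM final), then stimulated with LPS (250 ng/mL final) plus ATP (1.25 mM final); secreted IL-1B measured by AlphaLISA after 16 hr, decreased signal indicating inhibition.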
SW480 rerep: inducers of DNA re-replication in SW480 colon cancer cells | SW480 DNA re-replication, Hoechst DNA content imaging, 48 h | AID 624297 | Potency, µM (top dose mostly 46.1 µM), hits mostly activators | hit rate 1.8% among 340,000; also: nearly all actives have a fitted effect of over 55% in size
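SW480 cells exposed to compounds for 48 hr at 37 C, 5% CO2, then Hoechst-stained 40 min. Nuclear DNA content imaged by fluorescence scanning (405 nm excitation, 500-530 nm emission); re-replication scored as increased high-intensity nuclei.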
Chronic BCR inh: chronic active BCR signaling inhibition | ABC-DLBCL IkBa-CBG/CBR reporter, luminescence ratio, 4 h | Potency, µM (series often up to 46.1 µM), usual class: inhibitors | hit rate 0.05% among 340,000 | AID 493014; active = well fitted inhibition curve with a large enough effect in the signal ratio, with a control signal flat, not every such curve was filed as active; inconclusive = small, poorly fitted or top-dose-only effect, or effect the other way, or a change in a side signal; the % refers to the signal ratio
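Compounds up to 46 uM were incubated four hours with TMD8 cells whose green CBG68 luciferase is fused to IkappaBalpha; red CBR luminescence normalised the signal, and concentration-effect curves were fitted to fusion, red and ratio data.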
Large screens that a line does not name were inactive. The list is not random: actives were taken first. Their share in the collection is about 19%. Unless noted, calls follow the shape of the dose curve; as a rule, active = well fitted curve in the direction sought with a large enough effect; inconclusive = small, poorly fitted or top-dose-only effect, or another doubt; inactive = no such curve, though single readings can be large; an effect the other way counts as inactive or inconclusive.

Cc1ccc(-n2nc3c(=O)n(CC(=O)NC4CCCCCC4)nc(C)c3c2C)cc1	DT40 TDP1 CPT inconclusive
CCN1CCN(S(=O)(=O)c2ccc(Cl)c(C(=O)N(C)CCOc3ccc(Cl)cc3)c2)CC1	DT40 TDP1 CPT 18µM, MCF10A rerep inconclusive, DT40 TDP1 no CPT 15µM, SW480 rerep inconclusive
CCCCNC(=O)c1c(C)oc2ncn(CC(C)C)c(=O)c12	DT40 TDP1 no CPT inconclusive (no result: MCF10A rerep, IL-1B inflam inh, SW480 rerep, Chronic BCR inh)
Cc1ccc(C2=NOC(C)(c3sc(-c4ccc(Cl)cc4)nc3C)C2)cc1 (configuration not stated)	none (no result: Chronic BCR inh)
COc1ccc(S(=O)(=O)NCc2ccc3c(c2)CCN3C(=O)c2ccc(C)cc2)cc1Cl	DT40 TDP1 CPT 21µM, DT40 TDP1 no CPT 16µM (no result: MCF10A rerep, IL-1B inflam inh, SW480 rerep, Chronic BCR inh)
S=C(Nc1ccc(Cl)cc1Cl)Nc1ccccc1Oc1ccccc1	MCF10A rerep inconclusive, DT40 TDP1 no CPT inconclusive
CN(CC(=O)Nc1ccccc1Cl)CC(=O)N(C)c1c(N)n(Cc2ccccc2)c(=O)[nH]c1=O	none
CCCc1nc2ccccc2c(=O)n1CCc1ccccc1	DT40 TDP1 CPT 13µM, DT40 TDP1 no CPT 9.2µM, Chronic BCR inh inconclusive
S=C(NCc1ccccc1)NNc1ccccc1	DT40 TDP1 CPT 4.6µM, DT40 TDP1 no CPT 5.8µM, Chronic BCR inh inconclusive
Cc1cc(C)c(NC(=O)c2oc3c(c2C)-c2[nH]ncc2CC3)c(C)c1	DT40 TDP1 CPT 16.4µM, DT40 TDP1 no CPT 20.6µM (no result: MCF10A rerep, IL-1B inflam inh, SW480 rerep, Chronic BCR inh)
O=C(c1cccc(Cl)c1)N1CCC(N2CCC(C(=O)N3CCCC3)CC2)CC1	none
Cc1nn(-c2ccccc2)c(N2CCCC2)c1/C=N/NC(=O)c1cc(-c2cccs2)nc2ccccc12	DT40 TDP1 CPT inconclusive, DT40 TDP1 no CPT 15µM
CN(C)S(=O)(=O)NC(=O)C1=C(N2CCCC2)COC1=O	none
Cn1c(=O)cc(SCC(=O)N2CCN(c3ccc(F)cc3)CC2)c2ccc(Cl)cc21	none (no result: MCF10A rerep, IL-1B inflam inh, SW480 rerep, Chronic BCR inh)
COc1ccccc1N(CC(=O)N1CCN(Cc2ccccc2)CC1)S(=O)(=O)c1ccccc1	DT40 TDP1 CPT 23µM, DT40 TDP1 no CPT 16µM (no result: MCF10A rerep, SW480 rerep, Chronic BCR inh)
Oc1c(Cl)cc(Cl)cc1/C=C/c1ccc2cccc(O)c2n1	DT40 TDP1 CPT inconclusive, MCF10A rerep 6.51µM, DT40 TDP1 no CPT inconclusive, SW480 rerep 11.6µM, Chronic BCR inh inconclusive
COc1ccc(C(=O)C2CCCN(C(=O)COc3ccc(C(C)=O)cc3)C2)cc1F (configuration not stated)	DT40 TDP1 CPT inconclusive, DT40 TDP1 no CPT inconclusive, Chronic BCR inh inconclusive
COc1ccc(Cn2c(SCC(=O)N3CCN(c4ccc(F)cc4)CC3)nc3ccccc32)cc1	DT40 TDP1 CPT 21µM, DT40 TDP1 no CPT 21µM (no result: MCF10A rerep, IL-1B inflam inh, SW480 rerep, Chronic BCR inh)
CC(=O)n1cc([C@@H]2C=C(C(=O)NCc3ccccc3)O[C@H](OCCCCO)C2)c2ccccc21	DT40 TDP1 CPT inconclusive, MCF10A rerep inconclusive, DT40 TDP1 no CPT 18.4µM
Cc1nn(-c2ccccc2)c(N2CCCC2)c1/C=N/NC(=S)Nc1ccccc1F	DT40 TDP1 CPT 13µM, MCF10A rerep inconclusive, DT40 TDP1 no CPT inconclusive, Chronic BCR inh inconclusive (no result: SW480 rerep)
O=[N+]([O-])c1ccc(N2CCCCC2)cc1NCCOc1ccccc1	DT40 TDP1 CPT 29µM, DT40 TDP1 no CPT 18µM
Cn1cnnc1SCC(=O)Nc1ccc(Cl)c(S(=O)(=O)N2CCOCC2)c1	none
O=C(NC1CCCCC1)C1CC(=O)N(c2cccc([N+](=O)[O-])c2)C1 (configuration not stated)	DT40 TDP1 CPT inconclusive, DT40 TDP1 no CPT inconclusive
S=C(NCCc1cccc(Cl)c1)NC1CCCCC1	DT40 TDP1 CPT inconclusive, DT40 TDP1 no CPT 21µM, SW480 rerep inconclusive
COc1ccc(C(=O)Nc2nnc(-c3cccs3)s2)cc1	DT40 TDP1 CPT 10.3µM, MCF10A rerep inconclusive, DT40 TDP1 no CPT 11.6µM, SW480 rerep inconclusive
COc1ccc2[nH]c(=O)c(-c3nnn(-c4ccc(Cl)nc4)n3)cc2c1	DT40 TDP1 CPT 11.6µM, DT40 TDP1 no CPT inconclusive (no result: Chronic BCR inh)
O=C(Nc1nnc(N2CCCCCC2)s1)Nc1cc(F)ccc1F	DT40 TDP1 no CPT inconclusive (no result: MCF10A rerep, IL-1B inflam inh, SW480 rerep, Chronic BCR inh)
CN(C(=O)C1CCC(=O)N(CCCN2CCCC2=O)C1)C(C1CC1)C1CC1 (configuration not stated)	none
CC(C)(C)CNc1cc(N2CCCC2)ccc1[N+](=O)[O-]	none
COc1ccc(/C=N/Nc2cc(N(C)C)nc(N(C)C)n2)cc1	DT40 TDP1 CPT inconclusive, MCF10A rerep inconclusive, DT40 TDP1 no CPT inconclusive, IL-1B inflam inh -75, SW480 rerep inconclusive
Cc1cc(=O)c2cccc(Br)c2[nH]1	none
Cc1cccc(Cc2c(C)nc3c(-c4ccccc4)c(C)[nH]n3c2=O)c1	DT40 TDP1 CPT 5.8µM, DT40 TDP1 no CPT 3.66µM (no result: MCF10A rerep, IL-1B inflam inh, SW480 rerep, Chronic BCR inh)
C/C(=N/O)c1no[n+]([O-])c1/C(C)=N\O	none
O=C(CSc1nnc(-c2c[nH]c3ccccc23)o1)N(Cc1ccccc1)c1ccc(F)cc1	DT40 TDP1 CPT inconclusive, DT40 TDP1 no CPT inconclusive, IL-1B inflam inh -65
O=C(c1ccc2c(c1)N(Cc1ccccc1)CCS2)N1CCCCC1	none
